Assay in all cases: Primary qHTS to identify gynecologic anti-cancer compounds using libraries of approved drugs and bioactive compounds (AID 1345084); further: nearly all actives have a fitted effect of over 55% in size
In general terms: Quantitative high-throughput screening tests each substance at several concentrations.

One test concerns C33A. As to conditions: Gynecologic cancer cell panel viability, ATPlite luminescence, 48 h; series mostly up to 57.5 µM. The essentials:
(§1)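 Measured: luminescence after ATPlite addition (15 min, RT). Exposure: 48 h, 37 C, 5% CO2.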
(ATP-based viability assays read luminescence as a measure of living cells.)

For a further test, the system named is CAOV3. To be noted: Gynecologic cancer cell panel viability, ATPlite luminescence, 48 h; series mostly up to 57.5 µM. Summed up: as §1
The subject of another test is CASKI. To be noted: Gynecologic cancer cell panel viability, ATPlite luminescence, 48 h; series mostly up to 57.5 µM. Summed up:
as §1

In a further test the test system is Es-2. As to conditions: Gynecologic cancer cell panel viability, ATPlite luminescence, 48 h; series mostly up to 57.5 µM. The essentials:
as §1

A further test relates to HeLa. To be noted: Gynecologic cancer cell panel viability, ATPlite luminescence, 48 h; series mostly up to 57.5 µM. Summed up:
as §1

A further test has as its system Hek293T. To be noted: Gynecologic cancer cell panel viability, ATPlite luminescence, 48 h, control line for the selectivity index; series mostly up to 57.5 µM. Summed up:
as §1

A further test has as its system JEG-3. To be noted: Gynecologic cancer cell panel viability, ATPlite luminescence, 48 h; series mostly up to 57.5 µM. The essentials: as §1
The next test deals with OV90. To be noted: Gynecologic cancer cell panel viability, ATPlite luminescence, 48 h; series mostly up to 57.5 µM. Summed up:
as §1

In a further test the test system is PA-1. As to conditions: Gynecologic cancer cell panel viability, ATPlite luminescence, 48 h; series mostly up to 57.5 µM. The essentials: as §1
The subject of the next test is SKOV3. As to conditions: Gynecologic cancer cell panel viability, ATPlite luminescence, 48 h; series mostly up to 57.5 µM. Summed up:
as §1

Another test deals with Tov-21-G. As to conditions: Gynecologic cancer cell panel viability, ATPlite luminescence, 48 h; series mostly up to 57.5 µM. Summed up: as §1
In the next test the test system is Tov112D. To be noted: Gynecologic cancer cell panel viability, ATPlite luminescence, 48 h; series mostly up to 57.5 µM. The essentials: as §1

Results filed as inconclusive are left out. A number with no mark means an inactive call. Active and inactive are the calls of the source. The call rests on the fitted dose curve; in most records, active means well fitted cell-killing curve with a large enough effect; inconclusive means small, poorly fitted or top-dose-only effect, or effect the other way; inactive means flat fitted curve, though single readings scatter.
Potency means the concentration at half of the fitted maximal effect.

With `COC(O)(CC(C)C)C1Oc2cc(C)[nH]c(=O)c2O1` (stereo not given), the Potency entry in the test on C33A, in the test with CAOV3, with Es-2, with HeLa, with Hek293T and with JEG-3 was “inactive” throughout. Further, the Potency result with OV90, with PA-1, in the test on SKOV3, in the test with Tov-21-G and in the test on Tov112D was “inactive” in each case. Besides, the outcome in the test with CASKI was inactive.

Take `CC(C)Oc1ccc(-c2nc(-c3cccc4c3CCC4NCCC(=O)O)no2)cc1C#N` (stereo not given): the Potency entry in the test on C33A, with CAOV3, in the test with Es-2, in the test with HeLa, in the test on Hek293T and with JEG-3 was “inactive” throughout. The Potency entry in the test with OV90, in the test with PA-1, in the test with SKOV3, with Tov-21-G and with Tov112D was “inactive” throughout. Also, the outcome with CASKI was inactive.

Turning to `COC(=O)C(CC1(OC(=O)C(C)C)c2ccccc2N2C(=O)C(C)(C)N(O)C21)n1cnc2ccccc2c1=O` (stereo not given), the Potency result with C33A, in the test with CAOV3, with Es-2, in the test with HeLa, in the test on Hek293T and in the test with JEG-3 was “inactive” throughout. The Potency entry in the test on OV90, in the test with PA-1, with SKOV3, in the test on Tov-21-G and with Tov112D was “inactive” each time. Further, the outcome in the test with CASKI was inactive.

For the molecule `Fc1cccc(CN(C2=NCCN2)c2c(Cl)cccc2Cl)c1`, the Potency entry in the test on C33A, in the test with CAOV3, in the test with Es-2, in the test with HeLa, in the test with Hek293T and in the test on JEG-3 was “inactive” each time. The Potency result with OV90, in the test with PA-1, in the test on SKOV3, in the test with Tov-21-G and in the test with Tov112D was “inactive” in each case. For the same molecule, the outcome in the test with CASKI was inactive.

For `Cn1cc(CCn2cnc(-c3cnn(C)c3)c2-c2ccc(C#N)cc2)cn1`, the Potency result in the test on C33A, in the test with CAOV3, in the test with Es-2, in the test on HeLa, in the test on Hek293T and in the test on JEG-3 was “inactive” each time. The Potency entry with OV90, with PA-1, in the test on SKOV3, in the test on Tov-21-G and in the test on Tov112D was “inactive” throughout. Besides, the molecule was classed as inactive with CASKI.

Consider `CN1CCN(c2nc(-c3ccc(C(=O)NC4(C(=O)NCC#N)CCCCC4)cc3)cs2)CC1`, for which the Potency result in the test with C33A, in the test on CAOV3, in the test with Es-2, in the test on HeLa, with Hek293T and with JEG-3 was “inactive” in each case. Also, the Potency result in the test on OV90, with PA-1, with SKOV3, with Tov-21-G and in the test with Tov112D was “inactive” each time. The call in the test on CASKI was inactive.

In the case of `Cc1[nH]c2ccccc2c1CC(=O)N[C@@H](Cc1ccccc1)C(=O)N(C)c1ccccc1`, the Potency result in the test on C33A, in the test on CAOV3, in the test with Es-2, with HeLa, with Hek293T and in the test with JEG-3 was “inactive” each time. For the same molecule, the Potency result in the test on OV90, in the test with PA-1, with SKOV3, in the test with Tov-21-G and with Tov112D was “inactive” throughout. For the same molecule, the molecule was called inactive with CASKI.

For the molecule `CC(=O)OC1CC2C(C)(C)C(=O)C=CC2(C)C2CC(=O)C3=C(CCC3C3=CC(O)OC3=O)C12C` (stereo not given), the Potency result in the test with C33A, in the test on CAOV3, in the test with Es-2, with HeLa, in the test with Hek293T and with JEG-3 was “inactive” each time. For the same molecule, the Potency entry in the test on OV90, with PA-1, in the test on SKOV3, in the test with Tov-21-G and in the test on Tov112D was “inactive” throughout. Also, the call in the test with CASKI was inactive.

As for `COc1cccc(Cn2ncc3c4sc(S(C)=O)cc4n(C)c3c2=O)c1` (stereo not given), the Potency entry in the test with C33A, with CAOV3, in the test on Es-2, with HeLa, in the test on Hek293T and with JEG-3 was “inactive” throughout. The Potency entry in the test on OV90, in the test on PA-1, with SKOV3, with Tov-21-G and in the test with Tov112D was “inactive” each time. Besides, the molecule was called inactive in the test with CASKI.

For the molecule `CC1(C)CCC2(C(=O)O)CCC3(C)C(=CCC4C5(C)CCC(O)C(C)(CO)C5C(O)CC43C)C2C1` (stereo not given), the Potency entry in the test with C33A, in the test with CAOV3, in the test with Es-2, with HeLa, in the test with Hek293T and with JEG-3 was “inactive” each time. Further, the Potency entry in the test with OV90, in the test with PA-1, with SKOV3, in the test with Tov-21-G and in the test on Tov112D was “inactive” each time. In addition, the outcome in the test on CASKI was inactive.

In the case of `Cc1cn(C[C@H](N)C(=O)O)c(=O)n(Cc2ccsc2C(=O)O)c1=O`, the Potency result in the test on C33A, in the test on CAOV3, with Es-2, in the test on HeLa, in the test on Hek293T and with JEG-3 was “inactive” in each case. Besides, the Potency result in the test on OV90, in the test with PA-1, with SKOV3, in the test with Tov-21-G and in the test with Tov112D was “inactive” throughout. In addition, the molecule was called inactive with CASKI.

Regarding `COc1cc(/C=C/C(=O)OC[C@H]2O[C@@H](OC3OC=C(C(=O)O)C4C(O)CC(C)(O)C34)[C@H](O)[C@@H](O)[C@@H]2O)cc(OC)c1O` (stereo not given in full), the Potency entry with C33A, with CAOV3, with Es-2, in the test with HeLa, with Hek293T and in the test with JEG-3 was “inactive” throughout. The Potency result in the test on OV90, in the test on PA-1, with SKOV3, with Tov-21-G and in the test with Tov112D was “inactive” each time. Moreover, in the test on CASKI, the call was inactive.

In the case of `CNC(C)C(=O)NC(C(=O)N1CCCC1C(=O)Nc1cccc2ncccc12)C(C)C` (stereo not given), the Potency result in the test on C33A, in the test with Es-2, in the test with HeLa, in the test with Hek293T, with JEG-3 and with OV90 was “inactive” in each case. Moreover, the Potency result with PA-1 and in the test with Tov112D was “inactive” throughout. Besides, the Potency in the test with CAOV3 is 10 µM (active); in the test on SKOV3, 7.94 µM (active). Moreover, the molecule was classed as inactive in the test on CASKI.

Values taken from PubChem BioAssay (NCATS).
